# Assay outcomes as filed in PubChem BioAssay.
# GLP-1R agonist: qHTS of GLP-1 Receptor Agonists. Potency, µM (series often up to 45.6 µM), for inactives: top-dose activation, actives largely listed as activators. Glucagon-like peptide 1 receptor (Homo sapiens), P43220. AID 624172, 2012. HEK293 GLP-1R CRE-luciferase, luminescence, 4-6 h; cells express a hypersensitive GLP-1R form. 380,000 compounds, 0.007% hits; note: % of control where 0% means no effect
# Target sequence (P43220 whole entry, looked up): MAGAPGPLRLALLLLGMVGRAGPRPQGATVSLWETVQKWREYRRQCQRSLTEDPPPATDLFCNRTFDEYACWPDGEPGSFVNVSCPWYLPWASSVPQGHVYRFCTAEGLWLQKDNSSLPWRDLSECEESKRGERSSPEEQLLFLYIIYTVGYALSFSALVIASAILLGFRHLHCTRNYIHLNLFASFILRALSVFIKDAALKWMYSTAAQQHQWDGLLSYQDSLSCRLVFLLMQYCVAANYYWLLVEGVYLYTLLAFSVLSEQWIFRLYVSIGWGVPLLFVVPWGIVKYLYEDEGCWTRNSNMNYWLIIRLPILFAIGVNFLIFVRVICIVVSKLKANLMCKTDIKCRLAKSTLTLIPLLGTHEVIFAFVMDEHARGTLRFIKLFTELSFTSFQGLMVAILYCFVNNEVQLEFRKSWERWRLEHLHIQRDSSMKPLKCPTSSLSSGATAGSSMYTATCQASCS
# GLP-1R inv ag: qHTS of GLP-1 Receptor Inverse Agonists (Inhibition Mode). HEK293 GLP-1R CRE-luciferase, luminescence, 24 h; GLP-1R form is constitutively active. Glucagon-like peptide 1 receptor (Homo sapiens), P43220. Potency, µM (series often up to 38.3 µM), without a hit: at the highest dose activity change, negative = inhibition, hits mostly inhibitors. 410,000 compounds, 1.6% hits. AID 624417, 2012; note: % is set by controls: 0 for no effect and ±100 for the full control effect; nearly all actives have a fitted effect of over 55% in size
#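 GLP-1R inverse agonism mode: basal reporter luminescence in engineered HEK293 cells measured after one day of compound exposure at 37 deg C, with a 12 min room-temperature detection step.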
# ATXN viability: Viability Counterscreen for Primary qHTS for Inhibitors of ATXN expression; AID 651635, 2014; 400,000 compounds, 0.49% hits; Potency, µM (doses to about 56.7 µM), most hits filed as cytotoxic; S2 cells (HEK-293 line with an ATXN2-luciferase reporter) viability, CellTiter-Fluor protease fluorescence, 24 h; note: nearly all actives have a fitted effect of over 40% in size
# ATXN2 expr inh: Primary qHTS for Inhibitors of ATXN expression | Potency, µM (top dose mostly 57 µM), for inactives: at the top dose activity change, negative = inhibition, actives largely listed as inhibitors | HEK-293 ATXN2-luciferase reporter, luminescence, 24 h | AID 1745845, 2022 | 360,000 compounds, 0.72% hits; note: % is set by controls: 0 for no effect and ±100 for the full control effect; nearly all actives have a fitted effect of over 55% in size
#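 qHTS (up to 57 uM final) was run with 24 h compound exposure of reporter cells at 37 °C. Each well was multiplexed: SteadyGlo luminescence measured ATXN2-luciferase expression after a fluorogenic Gly-Phe-AFC viability readout (25 uM final).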
# HepG2 viability: qHTS for Inhibitors of TGF-b: Cytotox Counterscreen; HepG2 CAGA-GFP viability, ATP luminescence, 18 h; 410,000 compounds, 0.76% hits; AID 588856, 2011; Potency, µM (titrated, usually from 46.1 µM), inactives show at the top dose activity change, negative = cytotoxicity, usual class: cytotoxic
#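 CellTiter-Glo luminescence gave cytotoxicity after 18 hours at 37 degrees C. The cells were HepG2 CAGA-GFP in 1% FBS DMEM, stimulated with 500 pg/mL TGF-beta after compound addition. %Activity was normalised to no-cell wells (complete cell-killing) and DMSO (no toxicity), and curves were fitted and classified.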
# TGFb inhibitor: qHTS for Inhibitors of TGF-b; 410,000 compounds, 1.2% hits; Potency, µM (titrated, usually from 46.1 µM), for the others: at the top dose activity, negative = inhibition, usual class: inhibitors; HepG2 CAGA-GFP TGF-b/SMAD3 reporter, GFP fluorescence, 18 h; TGF-beta stimulated, 500 pg/mL final; note: % is set by controls: 0 for no effect and ±100 for the full control effect; nearly all actives have a fitted effect of over 65% in size
#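 GFP signal (ex488/em500-530) from TGF-beta-stimulated HEPG2 CAGA-GFP cells, 500 pg/mL final, 18 h at 37 degrees C in DMEM plus 1% FBS, normalized to unstimulated and DMSO-stimulated controls.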
# * = called active by the depositor; i = inactive; ? = inconclusive; / = no result given; ! = not confirmed by another sample; [ ] = another dose, or the depositor's remark. Shown are actives, neighbours in structure and some others; about 3.7% of the full set was active somewhere. Calls come from the whole dose curve; as a rule, active = well fitted curve in the direction sought with a large enough effect; inconclusive = small, poorly fitted or top-dose-only effect, or another doubt; inactive = no such curve, though single readings can be large; an effect the other way counts as inactive or inconclusive. Potency is the fitted concentration of half-maximal effect.
SMILES,GLP-1R agonist,GLP-1R inv ag,ATXN viability,ATXN2 expr inh,HepG2 viability,TGFb inhibitor
O=[N+]([O-])c1ccc(N2CCCC2)nc1N1CCCC1,20%,-6%,i,-3%,1%,5%
O=C1CC(N2CCN(c3ccccn3)CC2)C(=O)N1c1ccc(F)cc1 (stereo not drawn),1%,0%,?,-37%,-18%,-19%
COc1ccc(/C=C/c2ccnc3ccccc23)cc1,/,/,/,/,-32%,?
CCN(CC(=O)Nc1c(F)cccc1F)C(=O)c1cc(-c2cccs2)nn1-c1ccccc1,-17%,10µM*,i,2%,0%,-13%
COc1cccc(NC(=O)CN(C)CC(=O)Nc2cccc(C(F)(F)F)c2)c1,26%,7.1µM*,i,-11%,-1%,-1%
O=C(COc1ccc(/C=N/NC(=O)c2cc3ccccc3o2)cc1Br)Nc1ccccc1,3%,?,10µM*,?,-63%,3.5µM*
CCc1ccc2nc(N3CCN(C(=O)C4CC4)CC3)sc2c1,/,14%,/,/,-28%,-5%
N#Cc1cn(Cc2ccccc2)c2ccccc12,6%,11µM*,i,-20%,-25%,5%
COc1ccccc1C(=O)N[C@@H]1c2ccccc2C2(CCN(Cc3ccc(C)o3)CC2)[C@H]1O,/,/,i,/,/,/
COc1ccc(N2C(=O)CC(Cc3ccccc3)C2=O)cc1 (stereo not drawn),-1%,10%,i,13%,4%,8%
COc1cc(OC)c2c(-c3ccccc3)cc(=O)oc2c1C(CCN1CCCC(C)C1)c1ccc(N(C)C)cc1 (stereo not drawn),2%,?,20µM*,?,-60%,?
COc1cccc(/C=N/Nc2ncccc2[N+](=O)[O-])c1OC,-10%,?,i,3.2µM*,-60%,-20%
Cc1nn(-c2ccccc2)c(OC(=O)c2ccccc2Br)c1S(=O)(=O)c1ccccc1,-3%,13%,i,4%,9%,-12%
Cc1cc(C(=O)CCl)c(C)n1CCc1ccccc1,-3%,?,?,-33%[11.3 µM],7.9µM*,?
CCC/C=C/c1ccc(CN2C(C(C)C)C(=O)N(Cc3cn(CCC4OCCO4)nn3)CCS2(=O)=O)cc1 (stereo not drawn),3%,10µM*,/,?,-56%,?
COc1ccccc1CCNC(=O)C1CCN(c2nnc(C)c3c(C)n(-c4ccc(C)cc4)nc23)CC1,-2%,1%,?,-10%,3.5µM*!,?
CCNC(=O)C1CCCN(Cc2ccc(OCc3ccccc3)cc2)CC1 (stereo not drawn),-3%,-33%,i,3%,-31%,0%
CNc1c(Br)cc(C(O)C2=CCc3ccccc32)cc1Br (stereo not drawn),/,/,/,/,-37%,-25%
CCOC(=O)N1CCN(c2ccccc2OC)CC1,-1%,19%,i,-23%,16%,-5%
CCCC(=O)OCCNc1cc(Sc2nc3ccccc3[nH]2)c2nonc2c1[N+](=O)[O-],-29%,?,?,?,6.3µM*,?
Cc1c(C(=O)NCC2(N3CCOCC3)CCCC2)cnn1-c1nccc(-c2ccccc2F)n1,/,/,i,/,/,/
O=C(NC1CCCCCC1)C1CCC(CNS(=O)(=O)c2cccc3cccnc23)CC1 (stereo not drawn),/,/,/,/,-23%,3%
Cc1ccc(-n2ncc3c(NCCc4ccccc4)ncnc32)cc1,/,?,i,46%,-16%,3%
CNC(=O)c1c(I)c(NC(=O)CCCCC(=O)Nc2c(I)c(C(=O)O)c(I)c(C(=O)NC)c2I)c(I)c(C(=O)O)c1I,/,/,i,-4%,/,/
